The record followed here is PubChem BioAssay (EPA / NIEHS).

Calls of active or inactive are those of the source. Rule for the calls: active = hit-call score of the fitted dose curve at least 0.9, where 1 is the maximum; inactive = score below 0.9.

By AC50 is commonly meant the midpoint of the concentration-response curve, whichever way the signal moves.

The assay can be described thus: ATG_ISRE_CIS: Attagene CIS-FACTORIAL HepG2 Assay for human Interferon Regulatory Factor 1 (IRF1) binding to an Interferon-Stimulated Response Element (ISRE) (AID 2282948). Particulars: HepG2 ISRE cis-reporter (Attagene), mRNA transcription readout; actives raise or lower the signal. The procedure, abridged: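 Transiently transfected HepG2 cells carrying cis-element reporter units, dosed 24 hours. Reporter mRNA quantified by RT-PCR, fluorescent primer extension, HpaI digestion and capillary electrophoresis. Bidirectional fitting relative to DMSO.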
Regarding `CC(C)(C)c1ccc(CCOc2ncnc3ccccc23)cc1`, the compound was classed as inactive. The same measure, in the same setting: to `CCOc1cc(C=O)ccc1O` belongs “inactive”. `Clc1cc(C(Cl)(Cl)Cl)cnc1Cl`: the AC50 is 9.08 µM (active). For the compound `CCCCS(=O)(=O)Cl`, the compound was called inactive. Take `N#Cc1ccccc1N`: the outcome was inactive. Same read-out and setting: as for `OCCN(CCO)CCO`, the entry is “inactive”; as for `BrCC(Br)c1ccccc1` (stereo unspecified), “inactive”.

In the case of `C=CC(Cl)CCl` (stereo unspecified), the compound was called inactive. Take `O=[N+]([O-])c1ccc(Cl)c([N+](=O)[O-])c1`: the outcome was inactive. Take `CCC(C)(C#N)N=NC(C)(C#N)CC` (stereo unspecified): the outcome was inactive. For `CC(C)(C1CCC(O)CC1)C1CCC(O)CC1` (stereo unspecified), the outcome was inactive. Take `C=CC(=O)NC(C)(C)CC(C)=O`: the compound was called inactive.

Take `Cc1cc(SCc2sc(-c3ccc(C(F)(F)F)c(F)c3)nc2C)ccc1OCC(=O)O`: the AC50 was 42.8 µM (active).

Turning to `c1ccc2sc(SNC3CCCCC3)nc2c1`, the outcome was inactive.

On to `CCOC(=O)C(SP(=S)(OC)OC)c1ccccc1` (stereo unspecified), for which the compound was called inactive. For `c1csc(-c2ccc(-c3cccs3)s2)c1`, the concentration at half-maximal activity (AC50) is 3.41 µM (active).
